Drawing on PubChem BioAssay (NCATS), this text covers Potency for 55 compounds.

The target in experiment [1] is Retinaldehyde dehydrogenase 3 (Homo sapiens) (UniProt P47895). The experiment can be described thus: qHTS for Inhibitors of the Aldehyde Dehydrogenase Family (ALDH1A3) Confirmatory screens (AID 2061311). Also: nearly all actives have a fitted effect of over 60% in size. Also: potency is read from the fitted curve at half-maximal effect. For orientation: In qHTS, concentration-response curves come from the screen itself.
The target in experiment [2] is Retinal dehydrogenase 2 (Homo sapiens) (UniProt O94788). In words: qHTS for Inhibitors of the Aldehyde Dehydrogenase Family (ALDH1A2) Confirmation screens (AID 2061314). Also: nearly all actives have a fitted effect of over 65% in size. Also: potency is read from the fitted curve at half-maximal effect.
For experiment [3], the target named is Retinaldehyde dehydrogenase 3 (Homo sapiens) (UniProt P47895). In words: qHTS for Inhibitors of the Aldehyde Dehydrogenase Family (ALDH1A3) Primary screen (AID 2061315).
Experiment [4] addresses Aldehyde dehydrogenase 1A1 (Homo sapiens) (UniProt P00352). The experiment can be described thus: qHTS for Inhibitors of the Aldehyde Dehydrogenase Family (ALDH1A1) Confirmatory screens (AID 2061316). Also: nearly all actives have a fitted effect of over 65% in size. Also: potency is read from the fitted curve at half-maximal effect.
For experiment [5], the target named is Retinaldehyde dehydrogenase 3 (Homo sapiens) (UniProt P47895). In words: qHTS for Inhibitors of the Aldehyde Dehydrogenase Family (ALDH1A3) Validation screen (AID 2061312). Also: nearly all actives have a fitted effect of over 45% in size.

Results filed as inconclusive are left out. A call without a number means that no potency is given here. The source made the active and inactive calls. Calls follow the shape of the dose curve; as a rule, active = well fitted inhibition curve with a large enough effect; inconclusive = small, poorly fitted or top-dose-only effect; inactive = no such curve, though single readings can be large or run the other way.

As to `Cc1cc(C)nc(NC(=S)N2CCN(c3ccc4nccn4c3)CC2)c1`, the Potency in experiment [1] is 10.1 µM (active); in experiment [2] it was 14.2 µM (active); in experiment [4], 7.12 µM (active). For the same compound, in experiment [3], the Potency result was “inactive”.
Regarding `CC(=O)N1CCN(c2ccc(NS(=O)(=O)c3ccc4c(c3)CC(=O)N4)cc2)CC1`, the Potency entry in experiment [1], in experiment [2] and in experiment [3] was “inactive” throughout.
`CCC(=O)NC(c1cccs1)c1cc([N+](=O)[O-])c2cccnc2c1OC` (stereo unspecified): the results for the Potency in experiment [1], in experiment [2] and in experiment [4] were 3.57 µM (active), 2.01 µM (active) and 11.3 µM (active), respectively.
For `CC(=O)Nc1sc2c(c1-c1ccccc1)CCN(C(=O)OC(C)(C)C)C2`, the Potency entry in experiment [1] and in experiment [3] was “inactive” in each case. The Potency in experiment [4] is 7.98 µM (active).
For the compound `O=C1CCCC2=C1C(c1cccnc1Br)N=C(Nc1nc3ccccc3o1)N2` (stereo unspecified), the Potency in experiment [1] was 20.1 µM (active); in experiment [4], 11.3 µM (active). Moreover, in experiment [3], the Potency entry is “inactive”.
`O=C(c1n[nH]c2ccccc12)N1CCCC(Cc2noc(-c3cnccn3)n2)C1` (stereo unspecified): in experiment [2], the Potency entry was “inactive”.
`CCc1noc(-c2cccn3c(CNC(=O)COc4ccc(F)cc4)nnc23)n1`: in experiment [1], the Potency is 7.08 µM (active). Also, in experiment [4], the Potency result was “inactive”.
Consider `Cc1ccc(-c2nnc3ccccc3c2C(=O)Nc2cccc(C(F)(F)F)c2)cc1`, for which, in experiment [2], the Potency entry is “inactive”.
Take `Cc1ccnc(NC(=S)N2CCN(c3ccc(O)cc3)CC2)c1`: the Potency is 12.7 µM (active) in experiment [1] and 7.98 µM (active) in experiment [4].
For the compound `COc1ccc(S(=O)(=O)N2CCOC[C@H](Oc3ccc(C(F)(F)F)cc3)C2)cc1`, in experiment [2], the Potency result was “inactive”.
For `COc1ccc(S(=O)(=O)NCC(c2ccc(N(C)C)cc2)N2CCOCC2)cc1` (stereo unspecified), the Potency result in experiment [2] is “inactive”.
Take `N#Cc1cc2c(=O)n3ccccc3nc2n(-c2nnc(SCc3ccc(F)cc3)s2)c1=O`: the Potency entry in experiment [2] was “inactive”.
Still for that read-out and setting: for `CC(=O)c1cccc(NC(=O)c2ccc(Cl)c(S(=O)(=O)N3CCOCC3)c2)c1` the value was “inactive”; for `CC(C)NS(=O)(=O)c1ccc(OCC(=O)N2CCN(c3cccc(Cl)c3)CC2)cc1`, “inactive”; for `CCOc1ccc(N(C)S(=O)(=O)c2cc(-c3cc(C)no3)ccc2OC)cc1`, “inactive”.
For `O=C1COCCN1C1CCN(S(=O)(=O)c2cccc(C(F)(F)F)c2)CC1`, the Potency result in experiment [2] was “inactive”.
Consider `CCCCOc1cccc(C(=O)Nc2cc(NC(=O)c3ccco3)ccc2OC)c1`, for which, in experiment [2], the Potency result was “inactive”.
With `COC(=O)c1cc(C)nc2c1c(=O)nc(SCc1ccccc1Cl)n2C1CC1`, the Potency result in experiment [2] is “inactive”.
With `CC(=O)Nc1sc2c(c1-c1cc3ccccc3o1)CCNC2`, the Potency was 11.3 µM (active) in experiment [1] and 8.96 µM (active) in experiment [4].
In the case of `COc1cccc(-c2nn(-c3ccccc3)c(OC(C)=O)c2-c2ccc(NC(=O)C3CCCC3)cc2)c1`, the Potency entry in experiment [2] was “inactive”.
For the compound `COc1ccc(-c2ccc(C(=O)Nc3cccc(C(F)(F)F)c3)cc2)nn1`, the Potency entry in experiment [2] is “inactive”.
`CC(C)OCCCNC(=O)CN1C(=O)COc2ccc(S(=O)(=O)N3CCOCC3)cc21`: in experiment [2], the Potency entry was “inactive”.
Regarding `COc1cncc(Nc2cnc3ccc(-c4ccc(F)cc4)nn23)c1`, the Potency result in experiment [2] is “inactive”.
On to `CCc1nn2c(=O)c(S(=O)(=O)Nc3ccc(C(C)C)cc3)c(C)nc2s1`, for which the Potency entry in experiment [2] was “inactive”.
In the case of `Cc1ccc(S(=O)(=O)NC[C@H]2O[C@@H](CC(=O)NCCN3CCOCC3)[C@H](O)[C@@H]2O)cc1`, the Potency entry in experiment [2] was “inactive”.
As for `C=CC(=O)N1CCC[C@@H](n2nc(-c3cccc(C(=O)Nc4ccc(C(C)C)c(C)c4)c3)c3c(N)ncnc32)C1`, the Potency entry in experiment [5] and in experiment [3] was “inactive” throughout.
`C=CC(N)CCC(=O)O` (stereo unspecified): in experiment [5], the Potency entry was “inactive”.
In the case of `O=c1c2nc(OCc3ccc(F)cc3)ccc2ncn1C1CC1`, in experiment [2], the Potency entry is “inactive”.
In the case of `Cc1nn(-c2ccc3nncn3n2)c(C)c1CCC(=O)Nc1ccc(OC(F)(F)F)cc1`, the Potency result in experiment [2] was “inactive”.
`CNC(=O)c1cc(C2CC2)nc2onc(C3CCCN3C(=O)c3cccc(Cl)c3)c12` (stereo unspecified): the Potency entry in experiment [2] was “inactive”.
Take `COc1ccc(N(C)C(=O)c2cn(C)c(=O)c3cc(OC)c(OC)cc23)cc1`: in experiment [2], the Potency entry was “inactive”.
Consider `CCN(CC)CCNC(=O)CN1C(=O)COc2ccc(S(=O)(=O)N3CCOCC3)cc21`, for which the Potency result in experiment [2] was “inactive”.
As for `CCc1nn2c(=O)c(S(=O)(=O)Nc3ccc(Br)cc3F)c(C)nc2s1`, the Potency entry in experiment [2] was “inactive”.
Take `COc1ccc(N2CCN(C(=O)c3cc(NS(=O)(=O)c4ccc(F)cc4)ccn3)CC2)cc1`: the Potency entry in experiment [2] is “inactive”.
On the same count and under the same terms, next, `COc1ccc(CC(=O)N2CCC3(CC2)CN([S+](=O)([O-])c2ccccc2)CCO3)cc1`: “inactive”.
The same measure, in the same setting: next, `CCn1cc(C(=O)N(C)c2cc(C)ccc2C)c2cc(OC)c(OC)cc2c1=O`: “inactive”.
`Cc1ccnc(NCc2ccc(O)c3ncccc23)c1`: the results for the Potency in experiment [1] and in experiment [4] were 7.12 µM (active) and 8.96 µM (active), respectively.
`CCOc1ccc(C(=O)Nc2ccc(S(=O)(=O)N3CCCCC3c3cccnc3)cc2)cc1` (stereo unspecified): the Potency entry in experiment [2] is “inactive”.
With `CN(CC(=O)Nc1ccc(OC(F)(F)F)cc1)S(=O)(=O)c1ccc2c(c1)CCC(=O)N2`, the Potency entry in experiment [2] is “inactive”.
For the compound `COc1ccc(-c2nc(CNS(=O)(=O)c3cccc(F)c3)cs2)cc1`, in experiment [2], the Potency is 5.76 µM (active).
On to `COc1cc2nc(NC(=O)c3ccc(S(=O)(=O)N4CCOCC4)cc3)sc2cc1OC`, for which, in experiment [2], the Potency result is “inactive”.
In the case of `COc1ccccc1CC(=O)NCc1cccnc1-n1cnc2ccccc21`, the Potency entry in experiment [2] was “inactive”.
For the compound `CCOc1ccc(-c2cc(C(=O)NC(C)c3ccccc3)c3ccccc3n2)cc1` (stereo unspecified), the Potency entry in experiment [2] is “inactive”.
The same measure, in the same setting: next, `Cc1ccc2cccc(NC(=O)COc3ccccc3[N+](=O)[O-])c2n1`: “inactive”; `CC(C)OCCCn1c(SCc2ccccc2Cl)nc2c(sc3ccccc32)c1=O`: “inactive”.
As for `CCOc1ccc(C(=O)N2CCN(Cc3cc(=O)n4nc(-c5cccc(OC)c5)sc4n3)CC2)cc1`, the Potency result in experiment [2] was “inactive”. Further, the Potency in experiment [4] is 6.47 µM (active).
For `CN(C)c1cccc(-c2nnc(N3CCC(C(N)=O)CC3)s2)c1`, the Potency entry in experiment [3] was “inactive”.
For the compound `CC(C)(C)OC(=O)N1CCN(c2ccc(OCc3ccc(-c4ccc(C#N)cc4)o3)cc2)CC1`, in experiment [3], the Potency result is “inactive”.
In the case of `O=C(c1ccccc1O)N(Cc1ccco1)Cc1cccs1`, the Potency in experiment [2] is 22.5 µM (active); in experiment [4], 11.3 µM (active). The Potency result in experiment [3] is “inactive”.
Consider `Cc1ccc(NS(=O)(=O)c2cc3c(cc2C)NC(=O)CO3)cc1C`, for which the Potency result in experiment [3] is “inactive”.
For the compound `CCOC(=O)c1[nH]c2c(c1C)CCC(c1ccco1)C2` (stereo unspecified), the Potency entry in experiment [3] was “inactive”.
With `O=[N+]([O-])c1cc(C(F)(F)F)ccc1N1CCN(C(=S)Nc2cc(Cl)ccn2)CC1`, the values for the Potency in experiment [2] and in experiment [4] were 14.2 µM (active) and 5.04 µM (active), respectively. In addition, the Potency result in experiment [3] is “inactive”.
Consider `NC(=O)C1CCN(c2nc(-c3ccc(Oc4ccccc4)cc3)cs2)CC1`, for which, in experiment [3], the Potency result was “inactive”.
In the case of `CCOc1ccc(CCNC(=O)CN(C)C)cc1OCC`, the Potency result in experiment [3] was “inactive”.
Consider `Cc1ccc2nc3sc(C(=O)Nc4ccc(F)cc4)cc3cc2c1`, for which, in experiment [3], the Potency result was “inactive”.
